# Compound activity from PubChem BioAssay.
# Shiga toxin inh: blocks Shiga toxin action in Vero cells | actives 9.2% (n = 290,000) | AID 2315 | inhibition, % at 38.7 µM | Vero cells, Shiga toxin protein synthesis inhibition reporter; in the data active = inhibition mostly above about 28%, no sharp cut-off; inactive = mostly below about 43%; also: 0% is about no effect
# Cycloheximide cs: counter-screen for Shiga toxin inhibitors: cycloheximide protein synthesis inhibition. cell reporter, cycloheximide protein synthesis inhibition counterscreen. max response, %. actives 12% (n = 300,000). AID 2314; in the data active = max response mostly above about 13%, no sharp cut-off; inactive = mostly below about 14%; also: read at 38.3 µM for the half of the compounds with a filed dose; 0% is about no effect
# Pf growth 48h: P. falciparum growth inhibition at 48 hours (one generation). P. falciparum luciferase growth in erythrocytes, 48 h. actives 5.9% (n = 310,000). Potency, µM (series often up to 28.7 µM), without a hit: at the top dose activity change, negative = inhibition, usual class: inhibitors; also: potency is read from the fitted curve at half-maximal effect; % is scaled to controls: 0 for no effect and ±100 for the full control effect
#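 Cell-based growth assay: transgenic P. falciparum expressing firefly luciferase, cultured in red cells within RPMI 1640 containing 0.5% w/v Albumax, 24 mM bicarbonate and gentamycin. A drop in luciferase activity indicates inhibition.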
# NS1 function inh: inhibitors of influenza NS1 protein function; AID 2326; actives 0.4% (n = 270,000); Potency, µM (highest dose often 46.1 µM), for the others: top-dose activity, positive = more growth; calls by dose curve; also: potency is read from the fitted curve at half-maximal effect; actives are rising curves; nearly all actives have a fitted effect of over 50% in size
#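 Growth recovery, yeast-based: influenza A NS1 expressed in S. cerevisiae causes slow growth, and suppressors are detected by OD600. The parent strain without NS1 is used as positive control.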
# Pf growth 96h: P. falciparum growth inhibition at 96 hour, primary screen for plastid delayed-death inhibitors; P. falciparum luciferase reporter growth, 96 h; Potency, µM (titrated, usually from 28.7 µM), for the others: at the top dose activity change, negative = inhibition, usual class: inhibitors; actives 6.9% (n = 320,000); also: potency is read from the fitted curve at half-maximal effect; % is scaled to controls: 0 for no effect and ±100 for the full control effect
#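 Delayed-death screen, second-generation endpoint: infected erythrocytes, 2% hematocrit, 0.05% parasitemia final; 96 hours at 37 C, 5% CO2; luciferase detection reagent; luminescence decrease equals reduced growth.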
# Sm TGR block: inhibitors of Schistosoma mansoni thioredoxin glutathione reductase; purified TGR, DTNB reduction, TNB absorbance 405 nm; actives 3% (n = 360,000); Potency, µM (highest dose often 114 µM), inactives show top-dose activity change, negative = inhibition, usual class: inhibitors; also: potency is read from the fitted curve at half-maximal effect; % is scaled to controls: 0 for no effect and ±100 for the full control effect; nearly all actives have a fitted effect of over 60% in size
#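 Kinetic colorimetric format: TGR-catalysed, NADPH-driven DTNB reduction monitored via TNB absorbance. Enzyme dispensed at 20 nM; compound exposure 15 min at room temperature before reaction start.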
# An asterisk follows results filed as active; ? = inconclusive; · = no result shown; ! = not confirmed by another sample. The list is not random: actives were taken first. Their share in the collection is about 21%. Unless noted, calls follow the shape of the dose curve; as a rule, active = well fitted curve in the direction sought with a large enough effect; inconclusive = small, poorly fitted or top-dose-only effect, or another doubt; inactive = no such curve, though single readings can be large; an effect the other way counts as inactive or inconclusive.
SMILES,Shiga toxin inh,Cycloheximide cs,Pf growth 48h,NS1 function inh,Pf growth 96h,Sm TGR block
CC(Oc1cccc(Cl)c1)C(=O)Nc1ccccc1N1CCCC1 (stereo not drawn),·,·,?,·,?,-13.8%
c1ccc(OCc2nc(-c3ccccc3)no2)cc1,100.1*,58.1*,140.8%,-4.5%,·,-25.6%
Cc1ccc(NS(=O)(=O)c2cccc3nsnc23)cc1C,-12.1,-1.3,-0.3%,1.2%,4.15µM*,-1.8%
COc1ccc(-c2nc(-c3cccnc3)no2)cc1OC,46.9*,39.1*,64.0%,-7.5%,52.9%,13.4%
C=C[C@@H]1CN2CC[C@H]1CC2[C@H](O)c1ccnc2ccccc12 (stereo partly drawn),·,·,·,-4.1%,·,·
CC(=O)Nc1ccc(NC(=O)Cc2ccc(F)cc2)cc1,-1.8,4.0,15.8%,4.2%,15.1%,·
O=C(CCCN1CCC(O)(c2ccc(Br)cc2)CC1)c1ccc(F)cc1,·,·,8.28µM*,·,4.05µM*,-3.5%
COc1ccc(C(=O)C2CCCN(Cc3c(C)[nH]c4ccccc34)C2)c(OC)c1 (stereo not drawn),-4.3,-1.3,?,2.0%,?,35.5µM*
COc1ccc(-c2ccc(CCC(=O)O)n2-c2ccccc2O)cc1,78.7*,47.5*,31.0%,-40.8%,-5.3%,28.2µM*!
CCc1nnc(SCC(=O)Nc2ccc(F)cc2F)c2cc3sc(C)cc3n12,·,·,·,·,·,-8.1%
CCOC(=O)C(NC(C)=O)C(=O)Nc1ccc(C(C)(C)C)cc1 (stereo not drawn),-5.0,-4.8,0.5%,2.3%,54.2%,·
COc1cccc(NC(=O)COC(=O)CNS(=O)(=O)c2c(F)cccc2F)c1,-9.3,9.9,5.9%,4.8%,?,-9.6%
CCN(CC)c1nc(=S)nc(NC(C)(C)C)[nH]1,-3.4,-1.4,?,18.7%,6.3%,-11.3%
COc1ccc(CCNCc2cccn2C)cc1,-3.1,0.6,-16.7%,8.4%,1.47µM*,?
Cc1cc(C)cc(N(C(=O)c2csnn2)C(C(=O)NC2CCCC2)c2ccccn2)c1 (stereo not drawn),-15.9,1.1,4.0%,7.9%,-0.8%,-6.0%
CC(C)c1ccc(OCc2nnc(SCC(=O)N3CCCCC3)o2)cc1,26.5,31.8*,-9.1%,2.0%,86.4%,4.1%
CC(=O)N1N=C(c2ccccc2)OC1c1ccc([N+](=O)[O-])s1 (stereo not drawn),7.7,10.9,-4.2%,·,?,31.6µM*
Cc1nnc(C)n1/N=C/c1c(O)ccc2ccccc12,-1.9,-4.5,-11.2%,-2.4%,-23.7%,28.2µM*
Cc1cccc(C)c1OCC(=O)Nc1ccc2c(c1)C(=O)NC2=O,-7.9,-3.2,20.4%,6.8%,42.8%,-7.3%
Cc1ccnc(NC(=O)CSc2ccccn2)c1,42.2,29.2*,54.8%,-1.3%,92.5%,-0.2%
O=S(=O)(NC1CC1)c1ccc(S(=O)(=O)N(Cc2ccccn2)C2CCCC2)cc1,3.8,-4.6,·,-1.8%,-14.9%,-8.7%
CC(=O)N1c2ccccc2C(C)(c2ccc(C)cc2)CC1(C)C (stereo not drawn),·,·,·,·,·,5.3%
Cc1cc(O)ccc1NC(=S)NC(=O)c1cncc(Br)c1,·,11.0,?,-33.3%,-5.3%,3.1%
O=C(NCCCCC(NC(=O)C1CCCCC1)C(=O)O)c1ccccc1 (stereo not drawn),-15.9,-1.9,?,-18.4%,8.28µM*,-4.5%
Cc1ccc(O)c(NS(=O)(=O)c2cccc3nsnc23)c1,-3.8,13.6*,28.1%,-2.7%,24.2%,-9.1%
SMILES,Shiga toxin inh,Cycloheximide cs,Pf growth 48h,NS1 function inh,Pf growth 96h,Sm TGR block
CCCc1nn(C)c(C(=O)Nc2cccc(C)c2)c1Cl,55.0*,58.5*,113.9%,-12.0%,185.5%,-12.4%
O=C(O)C1CCN(c2ccc(Cl)nn2)CC1,14.4,-1.8,-0.4%,·,17.3%,-0.3%
CCn1c(SCC(=O)NCc2ccco2)nnc1-c1cccs1,14.6,12.2,3.9%,5.7%,·,10µM*
O=C(CNC(=O)c1ccc(Cl)cc1Cl)OCC(=O)N1CCCC1,·,·,11.0%,·,6.9%,3.2%
CCC(C)Oc1cccc(C(=O)Nc2ccccc2N2CCOCC2)c1 (stereo not drawn),13.2,2.4,10.4µM*,-40.0%,2.1%,1.0%
CN(C(=O)COC(=O)Cc1c(F)cccc1Cl)c1c(N)n(Cc2ccccc2)c(=O)[nH]c1=O,·,·,?,·,11.9%,-0.5%
Cc1cccc(C)c1OCC(=O)Nc1nnc(C2CCCO2)s1 (stereo not drawn),-3.8,-8.7,13.5%,-2.3%,5.2%,-7.4%
O=C(OCC(F)(F)F)c1cccc(COc2ccc3ccccc3c2)c1,139.9*,82.3*,·,-2.4%,242.9%,6.7%
